Measured values as given in PubChem BioAssay AID1159580 (chemical genetic matrix, 2015).
The whole screen tested about 5,500 compounds, of which about 2,000 (36%) were called active. Not shown: some 18% with an inconclusive outcome. Rule as the data show it: active = normalized growth mostly below about 0.91 (no sharp cut-off); inconclusive = no clear call, values can overlap the other calls; inactive = mostly above about 0.92. The list shows a part of the results.

Test: chemical genetic growth profiling, strain panel (AID 1159580);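 also: tested at 20 µM; growth read once vehicle control cultures reached saturation at 30 °C; 1 = growth at the plate median or of vehicle wells; lower values mean less growth of the strain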
Conditions: growth OD
[1] = S. cerevisiae deletion strains, locus YAL013W, strain DEP1, hits give low values
[2] = S. cerevisiae deletion strains, locus YBR229C, strain ROT2, hits give low values
[3] = S. cerevisiae deletion strains, locus YDL101C, strain DUN1, hits give low values
[4] = S. cerevisiae deletion strains, locus YDR150W, strain NUM1, hits give low values
[5] = S. cerevisiae deletion strains, locus YEL061C, strain CIN8, hits give low values
[6] = S. cerevisiae deletion strains, locus YGR078C, strain PAC10, hits give low values
[7] = S. cerevisiae deletion strains, locus YHR030C, strain SLT2, hits give low values
[8] = S. cerevisiae deletion strains, locus YHR087W, strain rtc3, hits give low values
[9] = S. cerevisiae deletion strains, locus YJR043C, strain POL32, hits give low values
[10] = S. cerevisiae deletion strains, locus YJR075W, strain HOC1, hits give low values
[11] = S. cerevisiae deletion strains, locus YLR039C, strain RIC1, hits give low values
[12] = S. cerevisiae deletion strains, locus YLR058C, strain SHM2 (second series), hits give low values
[13] = S. cerevisiae deletion strains, locus YLR085C, strain ARP6, hits give low values
[14] = S. cerevisiae deletion strains, locus YLR262C, strain YPT6, hits give low values
[15] = S. cerevisiae deletion strains, locus YML094W, strain GIM5, hits give low values
[16] = S. cerevisiae deletion strains, locus YMR219W, strain ESC1, hits give low values
[17] = S. cerevisiae deletion strains, locus YMR263W, strain SAP30, hits give low values
[18] = S. cerevisiae deletion strains, locus YNL153C, strain GIM3, hits give low values
[19] = S. cerevisiae deletion strains, locus YNL298W, strain CLA4 (second series), hits give low values
[20] = S. cerevisiae deletion strains, locus YNL322C, strain KRE1, hits give low values
[21] = S. cerevisiae deletion strains, locus YNR030W, strain Alg12, hits give low values
[22] = S. cerevisiae deletion strains, locus YOL006C, strain TOP1, hits give low values
[23] = S. cerevisiae deletion strains, locus YPL055C, strain LGE1, hits give low values
[24] = S. cerevisiae deletion strains, locus YPL241C, strain CIN2, hits give low values
[25] = S. cerevisiae deletion strains, locus YPR135W, strain CTF4, hits give low values
[26] = S. cerevisiae strains, strain wild type, hits give low values
[27] = S. cerevisiae deletion strains, locus YAR019C, strain CDC15, hits give low values
[28] = S. cerevisiae deletion strains, locus YBL105C, strain PKC1, hits give low values
[29] = S. cerevisiae deletion strains, locus YBR135W, strain CKS1, hits give low values
[30] = S. cerevisiae deletion strains, locus YBR136W, strain MEC1, hits give low values
[31] = S. cerevisiae deletion strains, locus YBR160W, strain CDC28, hits give low values
[32] = S. cerevisiae deletion strains, locus YDL017W, strain CDC7, hits give low values
[33] = S. cerevisiae deletion strains, locus YDL028C, strain MPS1, hits give low values
[34] = S. cerevisiae deletion strains, locus YDL108W, strain KIN28, hits give low values
[35] = S. cerevisiae deletion strains, locus YDL132W, strain cdc53, hits give low values
[36] = S. cerevisiae deletion strains, locus YDL214C, strain PRR2, hits give low values
[37] = S. cerevisiae deletion strains, locus YDR052C, strain DBF4, hits give low values
[38] = S. cerevisiae deletion strains, locus YDR054C, strain cdc34, hits give low values
[39] = S. cerevisiae deletion strains, locus YDR226W, strain ADK1, hits give low values
[40] = S. cerevisiae deletion strains, locus YDR477W, strain SNF1, hits give low values
[41] = S. cerevisiae deletion strains, locus YER123W, strain YCK3, hits give low values
[42] = S. cerevisiae deletion strains, locus YER133W, strain GLC7, hits give low values
[43] = S. cerevisiae deletion strains, locus YFL009W, strain cdc4, hits give low values
[44] = S. cerevisiae deletion strains, locus YFL029C, strain CAK1, hits give low values
[45] = S. cerevisiae deletion strains, locus YFR003C, strain YPI1, hits give low values
[46] = S. cerevisiae deletion strains, locus YFR019W, strain FAB1, hits give low values
[47] = S. cerevisiae deletion strains, locus YFR028C, strain CDC14, hits give low values
[48] = S. cerevisiae deletion strains, locus YGR040W, strain KSS1, hits give low values
[49] = S. cerevisiae deletion strains, locus YGR052W, strain FMP48, hits give low values
[50] = S. cerevisiae deletion strains, locus YGR092W, strain DBF2, hits give low values
[51] = S. cerevisiae deletion strains, locus YHR079C, strain IRE1, hits give low values
[52] = S. cerevisiae deletion strains, locus YHR082C, strain KSP1, hits give low values
[53] = S. cerevisiae deletion strains, locus YHR205W, strain SCH9, hits give low values
[54] = S. cerevisiae deletion strains, locus YIL147C, strain SLN1, hits give low values
[55] = S. cerevisiae deletion strains, locus YJL095W, strain BCK1, hits give low values
[56] = S. cerevisiae deletion strains, locus YJL128C, strain PBS2, hits give low values
[57] = S. cerevisiae deletion strains, locus YJL157C, strain FAR1, hits give low values
[58] = S. cerevisiae deletion strains, locus YJR016C, strain ILV3, hits give low values
[59] = S. cerevisiae deletion strains, locus YJR066W, strain TOR1 (second series), hits give low values
[60] = S. cerevisiae deletion strains, locus YJR066W, strain TOR1, hits give low values
[61] = S. cerevisiae deletion strains, locus YKL048C, strain ELM1, hits give low values
[62] = S. cerevisiae deletion strains, locus YKL067W, strain YNK1, hits give low values
[63] = S. cerevisiae deletion strains, locus YKL101W, strain HSL1, hits give low values
[64] = S. cerevisiae deletion strains, locus YKL193C, strain SDS22, hits give low values
[65] = S. cerevisiae deletion strains, locus YKL203C, strain TOR2, hits give low values
[66] = S. cerevisiae deletion strains, locus YLR113W, strain HOG1, hits give low values
[67] = S. cerevisiae deletion strains, locus YLR133W, strain CKI1, hits give low values
[68] = S. cerevisiae deletion strains, locus YLR403W, strain SFP1, hits give low values
[69] = S. cerevisiae deletion strains, locus YML070W, strain DAK1, hits give low values
[70] = S. cerevisiae deletion strains, locus YMR001C, strain CDC5, hits give low values
[71] = S. cerevisiae deletion strains, locus YMR205C, strain PFK2 (second series), hits give low values
[72] = S. cerevisiae deletion strains, locus YMR277W, strain FCP1, hits give low values
[73] = S. cerevisiae deletion strains, locus YNL006W, strain LST8, hits give low values
[74] = S. cerevisiae deletion strains, locus YNL020C, strain ARK1, hits give low values
[75] = S. cerevisiae deletion strains, locus YNL161W, strain CBK1, hits give low values
[76] = S. cerevisiae deletion strains, locus YNL183C, strain NPR1, hits give low values
[77] = S. cerevisiae deletion strains, locus YNL207W, strain RIO2, hits give low values
[78] = S. cerevisiae deletion strains, locus YNL222W, strain SSU72, hits give low values
[79] = S. cerevisiae deletion strains, locus YNL307C, strain MCK1 (second series), hits give low values
[80] = S. cerevisiae deletion strains, locus YOL078W, strain AVO1, hits give low values
[81] = S. cerevisiae deletion strains, locus YOL136C, strain PFK27, hits give low values
[82] = S. cerevisiae deletion strains, locus YOR061W, strain CKA2, hits give low values
[83] = S. cerevisiae deletion strains, locus YOR119C, strain RIO1, hits give low values
[84] = S. cerevisiae deletion strains, locus YOR231W, strain MKK1, hits give low values
[85] = S. cerevisiae deletion strains, locus YOR329C, strain SCD5, hits give low values
[86] = S. cerevisiae deletion strains, locus YPL031C, strain PHO85, hits give low values
[87] = S. cerevisiae deletion strains, locus YPL153C, strain RAD53, hits give low values
[88] = S. cerevisiae deletion strains, locus YPL204W, strain HRR25, hits give low values
[89] = S. cerevisiae deletion strains, locus YPL209C, strain IPL1, hits give low values
[90] = S. cerevisiae deletion strains, locus YPL256C, strain CLN2, hits give low values
[91] = S. cerevisiae deletion strains, locus YPR025C, strain CCL1, hits give low values
[92] = S. cerevisiae deletion strains, locus YPR106W, strain ISR1, hits give low values
[93] = S. cerevisiae deletion strains, locus YPR111W, strain DBF20, hits give low values
[94] = S. cerevisiae deletion strains, strain NNK1, hits give low values
[95] = S. cerevisiae deletion strains, strain TSCII, hits give low values

Measured: normalized growth

N/C(=N/OS(=O)(=O)c1ccc(Cl)cc1)c1ccc(C(F)(F)F)cc1
inactive: [1] 0.957 | [2] 0.978 | S. cerevisiae deletion strains, locus YCL061C, strain MRC1, hits give low values 0.946 | [3] 0.958 | S. cerevisiae deletion strains, locus YDL134C, strain PPH21, hits give low values 0.978 | [4] 0.96 | [5] 0.997 | [6] 0.971 | [7] 0.915 | [8] 1.01 | [9] 0.97 | [10] 0.955 | S. cerevisiae deletion strains, locus YKL190W, strain CNB1, hits give low values 0.981 | [11] 0.969 | [12] 0.976 | [13] 0.968 | [14] 0.999 | [15] 0.985 | [16] 0.99 | [17] 0.991 | [18] 0.976 | [19] 0.943 | [20] 0.967 | [21] 0.971 | [22] 0.897 | [23] 1.02 | [24] 0.965 | [25] 0.847 | [26] 0.973

Cc1ccc(C(=O)O/N=C(/N)CSc2ncccc2C(F)(F)F)cc1
active: [66] 0.828
inactive: [27] 1 | [28] 1.01 | [29] 1 | [30] 1.01 | [31] 1 | [32] 1.01 | [33] 0.989 | [3] 1 | [34] 1 | [35] 1.01 | [36] 0.991 | [37] 1.01 | [38] 1.01 | [39] 1.02 | [40] 0.994 | [41] 0.995 | [42] 0.976 | [43] 0.994 | [44] 1 | [45] 1 | [46] 0.955 | [47] 1.01 | [48] 0.998 | [49] 1.02 | [50] 1 | [7] 0.982 | [51] 0.793 | [52] 1.19 | [53] 0.988 | [54] 1.01 | [55] 0.887 | [56] 0.988 | [57] 0.997 | [58] 1.01 | [59] 0.975 | [60] 1.16 | [61] 0.991 | [62] 0.996 | [63] 1 | [64] 1.01 | [65] 1.07 | [67] 1 | [68] 0.976 | [69] 0.988 | [70] 1.01 | [71] 0.993 | [72] 1.01 | [73] 1.01 | [74] 1 | [75] 1.01 | [76] 0.951 | [77] 1.02 | [78] 1 | [79] 1.01 | [80] 1 | [81] 0.994 | [82] 0.982 | [83] 1.02 | [84] 0.821 | [85] 1.01 | [86] 1 | [87] 0.984 | [88] 0.994 | [89] 1.01 | [90] 0.884 | [91] 1 | [92] 1.01 | [93] 1 | [94] 1.02 | [95] 1.01

Cc1cc(C(=O)O/N=C(/N)CSc2ncccc2C(F)(F)F)no1
inactive: [27] 0.997 | [28] 0.993 | [29] 0.994 | [30] 0.992 | [31] 0.988 | [32] 0.995 | [33] 0.993 | [3] 1.01 | [34] 0.996 | [35] 0.99 | [36] 0.999 | [37] 0.998 | [38] 0.989 | [39] 0.991 | [40] 1 | [41] 1.01 | [42] 1.01 | [43] 0.999 | [44] 0.998 | [45] 0.993 | [46] 1 | [47] 0.994 | [48] 1.02 | [49] 0.995 | [50] 1.02 | [7] 0.957 | [51] 0.772 | [52] 1.17 | [53] 1 | [54] 0.991 | [55] 0.841 | [56] 0.983 | [57] 1.01 | [58] 0.997 | [59] 1 | [60] 1.14 | [61] 1.01 | [62] 0.993 | [63] 1 | [64] 0.989 | [65] 1.08 | [67] 1.01 | [68] 1.02 | [69] 0.995 | [70] 0.997 | [71] 1.02 | [72] 0.994 | [73] 0.999 | [74] 1.01 | [75] 0.996 | [76] 0.933 | [77] 0.997 | [78] 0.978 | [79] 1.01 | [80] 0.998 | [81] 1.01 | [82] 1.02 | [83] 1.04 | [84] 0.792 | [85] 0.995 | [86] 1 | [87] 0.997 | [88] 1.01 | [89] 0.992 | [91] 0.999 | [92] 0.997 | [93] 0.993 | [94] 1.01 | [95] 0.99
active: [66] 0.789 | [90] 0.824

COC(=O)c1cn(Cc2ccc(C(F)(F)F)cc2)cc(F)c1=O
inactive: [1] 1.02 | [2] 0.996 | [3] 0.996 | [4] 0.923 | [5] 0.998 | [6] 1 | [7] 1.08 | [8] 1 | S. cerevisiae deletion strains, locus YJL187C, strain SWE1, hits give low values 1.04 | [9] 0.99 | [10] 1 | [11] 1.02 | [12] 0.996 | [13] 1.09 | [14] 1.04 | [15] 1.03 | [16] 1 | [17] 0.931 | S. cerevisiae deletion strains, locus YNL128W, strain TEP1, hits give low values 1.01 | [18] 0.988 | [19] 1.02 | [20] 1.01 | [21] 1.02 | [22] 1.04 | [23] 0.921 | [24] 1.01 | [25] 1.05 | [26] 1.02
